Screens from PubChem BioAssay.
Pf growth 48h = P. falciparum growth inhibition at 48 hours (one generation); P. falciparum luciferase growth in erythrocytes, 48 h; Potency, µM (top dose mostly 28.7 µM), without a hit: at the top dose activity change, negative = inhibition, most hits filed as inhibitors; 310,000 compounds, 5.9% hits; AID 504832; also: potency is read from the fitted curve at half-maximal effect; % is scaled to controls: 0 for no effect and ±100 for the full control effect
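Here the parasites carry a stable luciferase gene and grow inside erythrocytes in Albumax-based RPMI medium with compound for one erythrocytic cycle. Activity is scored as loss of luminescent signal.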
Pf growth 96h = P. falciparum growth inhibition at 96 hour, primary screen for plastid delayed-death inhibitors. P. falciparum luciferase reporter growth, 96 h. Potency, µM (highest dose often 28.7 µM), without a hit: at the highest dose activity change, negative = inhibition, usual class: inhibitors. 320,000 compounds, 6.9% hits; also: potency is read from the fitted curve at half-maximal effect; % is scaled to controls: 0 for no effect and ±100 for the full control effect
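Plates of compound plus infected erythrocytes (2% hematocrit, 0.05% parasitemia final) incubate 96 hours, 37 C, 5% CO2. Detection reagent added; reduced luminescence from the parasites' luciferase reporter flags inhibition.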
Marburg entry inh = inhibitors of Marburg virus binding or cell entry. 300,000 compounds, 1.8% hits. Marburg virus pseudotyped entry inhibition, cell reporter. Potency, µM (series often up to 37.8 µM), for inactives: at the highest dose activity change, negative = inhibition, most hits filed as inhibitors; calls by dose curve; tested in HEK293 cells; also: potency is read from the fitted curve at half-maximal effect; % is scaled to controls: 0 for no effect and ±100 for the full control effect
Cycloheximide cs = affects cycloheximide protein synthesis inhibition readout, counter-screen | cell reporter, cycloheximide protein synthesis inhibition counterscreen | max response, % | 300,000 compounds, 12% hits | AID 2314; in the data active = max response mostly above about 13%, no sharp cut-off; inactive = mostly below about 14%; also: read at 38.3 µM for the half of the compounds with a filed dose; 0% is about no effect
Shiga toxin inh = Shiga toxin inhibition | Vero cells, Shiga toxin protein synthesis inhibition reporter | inhibition, % at 38.7 µM | 290,000 compounds, 9.2% hits | AID 2315; in the data active = inhibition mostly above about 28%, no sharp cut-off; inactive = mostly below about 43%; also: 0% is about no effect
Lassa entry inh = inhibitors of Lassa virus binding or cell entry | Lassa virus pseudotype entry inhibition, cell reporter | Potency, µM (highest dose often 37.9 µM), for inactives: at the highest dose activity change, negative = inhibition, hits mostly inhibitors | 300,000 compounds, 1.2% hits; calls by dose curve; tested in HEK293 cells; also: potency is read from the fitted curve at half-maximal effect; % is scaled to controls: 0 for no effect and ±100 for the full control effect; nearly all actives have a fitted effect of over 50% in size
* hit, by the source's call; u = inconclusive; x = no result shown; [ ] = dose if it differs, or a comment. Sampled rows, rich in hits. Any-hit rate of the full collection: about 19%. Unless noted, calls follow the shape of the dose curve; as a rule, active = well fitted inhibition curve with a large enough effect; inconclusive = small, poorly fitted or top-dose-only effect, or another doubt; inactive = no such curve, though single readings can be large or run the other way.

SMILES	Pf growth 48h	Pf growth 96h	Marburg entry inh	Cycloheximide cs	Shiga toxin inh	Lassa entry inh
O=C(Nc1ccc(-c2nc3ccccc3s2)cc1)C1=COCCO1	-35.9%	61.2%	0.794µM*	39.5*	55.5*	2µM*
CC1=C(C(=O)NCc2ccccc2)C(c2ccccc2OCC(N)=O)NC(=O)N1 (stereo not drawn)	7.3%	u	8.0%	-4.1	-4.3	-10.6%
O=C(CN1CCN(Cc2ccccc2)CC1)N1CCCc2c1c(=O)oc1ccc(O)cc21	2.94µM*	-17.0%	u	-3.8	-12.7	u
COc1cccc(CN2CCNC(=O)C2CC(=O)NCCN2CCOCC2)c1OC (stereo not drawn)	6.4%	48.6%	18.9%	-4.0	-6.3	-6.4%
Cn1nc(CC(=O)NCc2ccc(C(F)(F)F)cc2)c2ccccc2c1=O	-13.7%	94.6%	u	6.6	17.4	-22.8%
C=CCn1c(SCC(=O)c2cccs2)nnc1-c1cccc(OC)c1	-7.5%	-12.9%	10.6%	17.6*	36.7*	7.9%
CCOc1ccc(C(=S)N2CCN(C)CC2)cc1	-1.0%[5.75 µM]	u	-4.6%[46.1 µM]	-1.3	24.1	0.2%
c1ccc(-c2nnc(-c3ccncc3)o2)cc1	x	61.4%	17.9%	40.3*	78.7	10.1%
O=C(NCCCN1CCOCC1)c1cc2c(s1)-c1ccccc1OC2	8.6%	41.0%	x	15.6	3.9	x
COc1ccc(NC2=NCC(=O)N2c2ccccc2F)cc1	59.9%	65.8%	23.2%[46.1 µM]	0.6	8.6	u
COc1ccc(C(C(=O)NCc2ccccc2)N(C(=O)c2snc(C(N)=O)c2N)c2ccccc2OC)cc1 (stereo not drawn)	5.22µM*	-14.6%	u	-5.9	-6.3	u
OCCCC1CCCN(Cc2cn[nH]c2-c2ccc(F)cc2F)C1 (stereo not drawn)	12.4%	7.38µM*	x	-3.3	-10.8	x
CN(C)S(=O)(=O)c1cccc(-c2nnc(-c3ccccc3)o2)c1	x	u	u	44.1*	73.4*	6.5%
Cc1ccc(O)c(N=Nc2ccc(S(=O)(=O)N3CCCC3)cc2)c1	u	u	x	27.4*	42.2*	x
O=C(c1cccc(S(=O)(=O)N2CCCCC2)c1)N1CCOCC1	9.7%	x	-3.2%	-2.2	8.8	7.6%
COc1ccccc1C(=O)NN1C(=O)/C(=C/c2cccn2C)SC1=S	9.0%	31.2%	x	6.3	-0.9	x
CCOC(=O)Cn1ncc(-c2ccccc2)c1N	83.0%	u	21.4%	28.6*	68.2*	u
CCCCCC(=O)N1CCN(c2ccc(C(C)=O)cc2F)CC1	7.9%	7.38µM*	8.1%	5.6	-2.6	-6.8%
COc1ccc(C(=O)C[n+]2ccc3c(c2)nc(-c2cc(OC)c(OC)cc2OC)n3C)cc1	3.29µM*	1.04µM*	-4.1%	-0.8	-10.4	2.5%
CCn1c(SCC(=O)N2CCC(C(N)=O)(N3CCCCC3)CC2)nc2ccccc2c1=O	x	x	11.4%	x	x	3.3%
COc1cc(C2NC(=O)c3c(sc4c3CCN(C)C4)N2)cc(OC)c1OC (stereo not drawn)	x	x	-14.1%[46.1 µM]	x	x	-5.7%[46.1 µM]
COc1ccccc1N1CCN(C(c2cccs2)c2nnnn2C2CCCC2)CC1 (stereo not drawn)	13.1µM*	137.3%	-29.1%	-1.4	-12.1	0.9%
Cc1ccc(S(=O)(=O)N2CCCC2)cc1C(=O)NCCN1CCOCC1	u	20.0%	-5.4%	29.2*	28.1*	-2.8%
CCCCN(C(=O)c1cccc(S(=O)(=O)N(C)c2ccc(C)cc2)c1)c1c(N)n(CCCC)c(=O)[nH]c1=O	0.37µM*	u	-5.0%	x	x	5.8%
Cc1cccc(Nc2ncnc(N)n2)c1	31.3%	19.0%	5.1%[46.1 µM]	8.9	2.6	0.2%
SMILES	Pf growth 48h	Pf growth 96h	Marburg entry inh	Cycloheximide cs	Shiga toxin inh	Lassa entry inh
Cc1ccnc(NC(=O)CCNC(=O)c2ccccc2Cl)c1	137.2%	58.3%	u	35.5*	123.6*	26.3%[46.1 µM]
COCCCn1c(SCC(=O)N2CCc3ccccc32)nnc1-c1ccoc1C	x	x	-8.0%	x	x	-5.4%
O=C(CSc1ccc(Cl)cc1)N1CCN(c2ncc(C(F)(F)F)cc2Cl)CC1	u	-13.3%	u	1.6	1.4	3.8%
O=C(Nc1ccccc1Br)N1CCN2CCCCC2C1 (stereo not drawn)	x	x	x	x	x	11.8%[46.1 µM]
O=C(Cc1ccccc1)Nc1cccc([N+](=O)[O-])c1	4.1%	-1.1%	6.9%	11.1	17.9	3.4%
CCCC/C(=N\NC(=O)c1ccc(Br)o1)c1ccccc1	u	u	4.7%	31.6*	46.0*	u
Cc1nc(C(C)NC(=O)CCc2nnc(-c3ccsc3)o2)cs1 (stereo not drawn)	-7.6%	u	x	-0.4	22.4	x
COC(=O)c1scc(-c2ccc(C)cc2)c1S(=O)(=O)Nc1ccc(N(C)C)cc1	x	x	x	x	x	13.2%[46.1 µM]
Cc1noc(C)c1CSCC(=O)Nc1cc(C(F)(F)F)ccc1N1CCCCC1	4.65µM*	u	u	x	x	u
O=C(Cc1ccc(S(=O)(=O)N2CCCCC2)s1)Nc1ccc(F)c(F)c1	-24.2%	u	u	-4.2	-11.5	u
CCOC(=O)N1CCN(C(=O)CS(=O)(=O)c2cn(Cc3ccc(Cl)cc3)c3ccccc23)CC1	u	u	x	-0.2	14.2	x
ON1C2CCCCC2N(O)C1c1ccccc1C(F)(F)F (stereo not drawn)	7.3%	-98.9%	4.9%	-2.0	-23.3	-6.6%
CC1CCCCN1CC(O)COCCC12CC3CC(CC(C3)C1)C2 (stereo not drawn)	u	8.28µM*	u	-4.8	2.6	u
CCNC(=S)N/N=C/c1cc(Br)cc(Br)c1OC	u	x	-16.0%	-5.8	-12.9	-14.4%
COc1ccc(NC(=O)CC(C)c2ccccc2)c([N+](=O)[O-])c1 (stereo not drawn)	-3.8%	38.9%	21.0%	19.0*	24.1	u
Cc1cccc(CCNc2nc3ccc(C)cc3n3cnnc23)c1	161.3%	u	x	29.7*	73.6*	x
Cc1ccc(C)c(Cn2c(CN(C)Cc3ccccc3)nc3c2c(=O)n(C)c(=O)n3C)c1	x	13.1µM*	0.5%	-1.5	1.9	x
Cc1cccc(NC(=O)CN2CCC(NC(=O)C3CCCCC3)CC2)c1C	6.3%	4.15µM*	0.9%[46.1 µM]	-2.3	-14.0	10.7%
CCC(C)(C)c1ccc2c(c1)C(=O)c1ccccc1C2=O	221.7%	u	u	61.7*	36.7*	u
O=C(CN1C(=O)C2CCCN2c2ncc(Cl)cc21)NCc1ccc2c(c1)OCO2 (stereo not drawn)	9.28µM*	22.9%	-4.7%	2.6	-10.1	13.1%
COc1cccc(C(=O)Nc2ccc3c(cc2=O)[C@@H](NC(C)=O)CCc2cc(OC)c(OC)c(OC)c2-3)c1	8.28µM*	u	x	-2.0	-4.6	x
C=CCNc1nc(Cl)nc(Nc2ccccc2)n1	51.5%	-7.2%	x	21.5*	40.2*	x
COC(=O)c1c(N(S(C)(=O)=O)S(C)(=O)=O)sc2c1CCN(c1ncc(C(F)(F)F)cc1Cl)C2	x	-26.1%	-1.6%[46.1 µM]	6.6	9.2	u
CCOC(=O)NC(=O)/C(C#N)=C/c1ccc(N(C)C)cc1	159.5%	35.6%	12.7%[46.1 µM]	36.0*	30.1	12.5%
COc1ccc(O)c(/C=C(\C#N)C(=O)Nc2cccnc2)c1	-2.6%	1.3%	u	15.1	-7.4	u
CCOC(=O)/C(C#N)=C\c1ccc(CC)s1	17.3%	15.6%	15.2%	79.6*	101.9*	18.6%
O=C(NCc1ccccc1)N1CCC(CO)(Cc2cccc(F)c2)CC1	0.8%	5.4%	x	0.4	-9.5	x
